Source: PubChem BioAssay (NCI)
The panel holds about 79,000 compounds, 15% with a hit somewhere; the sample as a whole holds those more often. Active and inactive are the calls of the source. No stated cut-off is given here; in the data, active means growth inhibition above about 70%; inactive means the rest.

Experiments:
[1] = NCI Yeast Anticancer Drug Screen. Data for the wt2 strain (AID 169);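 further: 0% = growth of vehicle-treated yeast cultures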; conditions: S. cerevisiae wt2 strain growth inhibition, hits give high values
How it was run: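 Genetically defined yeast strains from a DNA-repair/cell-cycle panel were used. Compound-exposed yeast growth was measured, and the inhibition was calculated relative to vehicle treatment.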

[2] = NCI Yeast Anticancer Drug Screen. Data for the mlh1 strain (AID 171);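 further: 0% = growth of vehicle-treated control cultures of the same strain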; conditions: S. cerevisiae mlh1 strain growth inhibition, hits give high values
How it was run: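 Here the genetically defined yeast mutant is grown with each compound, and the extent to which its growth falls below that of vehicle-exposed cells is reported.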

[3] = NCI Yeast Anticancer Drug Screen. Data for the sgs1 strain (AID 173);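 further: 0% = growth of vehicle-only control cultures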; conditions: S. cerevisiae sgs1 mutant, hits give high values
How it was run: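 Relative growth inhibition, referenced to vehicle, was determined in a yeast strain with a defined alteration affecting DNA damage repair or cell cycle control after compound exposure.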

[4] = NCI Yeast Anticancer Drug Screen. Data for the mlh1 rad18 strain (AID 175); conditions: S. cerevisiae mlh1 rad18 strain growth inhibition, hits give high values
How it was run: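 In this whole-cell yeast screen, a strain with altered DNA damage repair is challenged with compound, and its growth is measured against matched vehicle-treated controls.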

[5] = NCI Yeast Anticancer Drug Screen. Data for the rad18 strain (AID 177); conditions: S. cerevisiae rad18 mutant growth inhibition, hits give high values
How it was run: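 Screen uses a yeast strain with a defined lesion in DNA damage repair; compound effect is read as loss of growth compared to untreated vehicle cultures.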

[6] = NCI Yeast Anticancer Drug Screen. Data for the rad52 strain (AID 147);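 further: 0% = growth of vehicle-treated control cultures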; conditions: S. cerevisiae rad52 mutant growth inhibition, hits give high values
How it was run: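 Measured: yeast growth inhibition. System: strain with a defined DNA damage repair alteration. Reference: vehicle-treated control cultures.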

[7] = NCI Yeast Anticancer Drug Screen. Data for the wt1 strain (AID 149);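 further: 0% = growth of vehicle-treated wt1 cultures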; conditions: S. cerevisiae wt1 strain (SPY 50644) growth inhibition, hits give high values
How it was run: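 The wt1 strain was treated with compounds, and growth was compared with vehicle-treated cultures to give inhibition.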

[8] = NCI Yeast Anticancer Drug Screen. Data for the rad50EPP+ strain (AID 151);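 further: 0% = growth of vehicle-treated control cultures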; conditions: S. cerevisiae rad50 mutant strain, hits give high values
How it was run: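 One strain with a rad50 alteration (rad50EPP+) was compound-treated, its growth then compared to that of vehicle controls.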

[9] = NCI Yeast Anticancer Drug Screen. Data for the mgt1 strain (AID 153); conditions: S. cerevisiae mgt1 mutant growth inhibition, hits give high values
How it was run: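 After exposure of the mgt1 yeast mutant to compound, growth was measured and reported as inhibition compared with vehicle controls.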

[10] = NCI Yeast Anticancer Drug Screen. Data for the rad50 strain (AID 155);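 further: 0% = growth of vehicle-only cultures of the same strain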; conditions: S. cerevisiae rad50 strain growth inhibition, hits give high values
How it was run: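 Cells are treated with compound, grown, and their growth is then scored against vehicle-only cultures of the same repair-deficient yeast strain.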

[11] = NCI Yeast Anticancer Drug Screen. Data for the mec2-1 strain (AID 157); conditions: S. cerevisiae mec2-1 strain, hits give high values
How it was run: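 Test agents were screened against the mec2-1 yeast strain, with defined DNA repair or cell cycle alteration. Growth was scored as inhibition against vehicle-only controls.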

[12] = NCI Yeast Anticancer Drug Screen. Data for the rad14 strain (AID 159);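 further: 0% = growth of vehicle-treated control cultures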; conditions: S. cerevisiae rad14 strain growth inhibition, hits give high values
How it was run: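 Readout: yeast growth inhibition, referenced to vehicle-only cultures. Strain bears a defined alteration in DNA damage repair.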

[13] = NCI Yeast Anticancer Drug Screen. Data for the sgs1 mgt1 strain (AID 161);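 further: 0% = growth of cultures given vehicle only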; conditions: S. cerevisiae sgs1 mgt1 strain, hits give high values
How it was run: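 Mutant yeast exposed to compound; growth scored against vehicle-only wells.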

[14] = NCI Yeast Anticancer Drug Screen. Data for the CLN2oe strain (AID 163);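 further: 0% = growth of vehicle-only control cultures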; conditions: S. cerevisiae CLN2oe strain, hits give high values
How it was run: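 Here, growth inhibition in a cell-cycle-altered yeast strain after compound exposure was quantified against vehicle control growth.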

[15] = NCI Yeast Anticancer Drug Screen. Data for the cln2 rad14 strain (AID 165);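 further: 0% = growth equal to vehicle treated cultures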; conditions: S. cerevisiae cln2 rad14 strain, hits give high values
How it was run: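 Growth of compound-exposed yeast (cln2 rad14 genotype) measured and expressed as inhibition relative to vehicle.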

[16] = NCI Yeast Anticancer Drug Screen. Data for the bub3 strain (AID 167); conditions: S. cerevisiae bub3 mutant strain, hits give high values
How it was run: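 Part of a panel of yeast mutants defective in DNA damage repair or cell cycle regulation. Each strain is grown with compound, and inhibition is calculated relative to solvent-treated cultures.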

[17] = at 5.0 µM (retest, dose inferred, filed as 0.5)
[18] = at 50.0 µM (retest, dose inferred, filed as 5.0)

Measured: growth inhibition

O=C(C#Cc1ccccc1)/C=C/c1ccccc1
inactive: [1]; at 1.2 µM -21% | [1]; at 3.7 µM -5% | [1]; at 11.0 µM 13% | [2]; at 1.2 µM -9% | [2]; at 3.7 µM -2% | [2]; at 11.0 µM -3% | [2]; at 33.0 µM 49% | [3]; at 1.2 µM -4% | [3]; at 3.7 µM 2% | [3]; at 11.0 µM 24% | [4]; [17] -140% | [5]; at 1.2 µM -5% | [5]; at 3.7 µM 4% | [5]; at 11.0 µM 13%
active: [1]; at 33.0 µM 91% | [1]; at 100.0 µM 97% | [2]; at 100.0 µM 96% | [3]; at 33.0 µM 97% | [3]; at 100.0 µM 95% | [4]; [18] 72% | [4]; at 50.0 µM 77% | [5]; at 33.0 µM 81% | [5]; at 100.0 µM 95%

C=CC(C)(C)N1C(=O)C(C(C)=O)=C(O)C1Cc1c[nH]c2ccccc12 (stereo unspecified)
inactive: [6]; at 1.2 µM -1% | [6]; at 3.7 µM -4% | [6]; at 11.0 µM -2% | [6]; at 33.0 µM 19% | [7]; at 1.2 µM 1% | [7]; at 3.7 µM 5% | [7]; at 11.0 µM 3% | [7]; at 33.0 µM 20% | [8]; at 1.2 µM -1% | [8]; at 3.7 µM 1% | [8]; at 11.0 µM -4% | [8]; at 33.0 µM -9% | [8]; at 100.0 µM -15% | [9]; at 1.2 µM -2% | [9]; at 3.7 µM -4% | [9]; at 11.0 µM -1% | [9]; at 33.0 µM 16% | [10]; at 1.2 µM -2% | [10]; at 3.7 µM -2% | [10]; [17] 0% | [10]; at 11.0 µM -2% | [10]; at 33.0 µM 10% | [10]; [18] 48% | [10]; at 50.0 µM 28.6% | [11]; at 1.2 µM 0% | [11]; at 3.7 µM 1% | [11]; [17] -18% | [11]; at 11.0 µM 7% | [11]; at 33.0 µM 21% | [11]; [18] -8% | [11]; at 50.0 µM 58.7% | [12]; at 1.2 µM -3% | [12]; at 3.7 µM -3% | [12]; at 11.0 µM -1% | [12]; at 33.0 µM 21% | [13]; [17] 18% | [13]; at 50.0 µM 52.8% | [14]; at 1.2 µM -5% | [14]; at 3.7 µM -12% | [14]; at 11.0 µM -9% | [14]; at 33.0 µM 16% | [15]; [17] -4% | [15]; [18] 21% | [15]; at 50.0 µM 32.8% | [16]; at 1.2 µM -3% | [16]; at 3.7 µM -2% | [16]; [17] -11% | [16]; at 11.0 µM 0% | [16]; at 33.0 µM 15% | [16]; [18] 55% | [16]; at 50.0 µM 46.8% | [1]; at 1.2 µM -1% | [1]; at 3.7 µM -1% | [1]; at 11.0 µM -1% | [1]; at 33.0 µM 16% | [2]; at 1.2 µM -6% | [2]; at 3.7 µM 0% | [2]; at 11.0 µM 0% | [2]; at 33.0 µM 14% | [2]; at 100.0 µM 66% | [3]; at 1.2 µM 0% | [3]; at 3.7 µM 0% | [3]; at 11.0 µM 2% | [3]; at 33.0 µM 17% | [4]; [17] 55% | [4]; at 50.0 µM 68.5% | [5]; at 1.2 µM 0% | [5]; at 3.7 µM -3% | [5]; at 11.0 µM -1% | [5]; at 33.0 µM 9% | [5]; at 100.0 µM 66%
active: [6]; at 100.0 µM 87% | [7]; at 100.0 µM 71% | [9]; at 100.0 µM 95% | [10]; at 100.0 µM 78% | [11]; at 100.0 µM 88% | [12]; at 100.0 µM 95% | [13]; [18] 73% | [14]; at 100.0 µM 83% | [16]; at 100.0 µM 84% | [1]; at 100.0 µM 92% | [3]; at 100.0 µM 90% | [4]; [18] 86%
